This is a sample that favours compounds with a hit; in the whole collection about 4.9% have one here.
NLRP3 yeast inh – NALP3 inflammasome inhibitors in reconstituted yeast, primary screen, luminescence, uHTS | AID 2825, 2010 | inhibition, % at 10 µM | Yeast reconstituted NLRP3/ASC/caspase-1, beta-gal luminescence, 24 h | 330,000 compounds, 0.39% hits;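 active = inhibition of 50% or more; inactive = inhibition below 50%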;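 note: plate controls were induced DMSO wells for no effect and uninduced yeast grown without galactose for full effect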
tim10-1 inh – growth inhibitors of tim10-1 mutant yeast, primary screen, luminescence, uHTS. S. cerevisiae tim10-1 ts strain growth, BacTiter-Glo, 24 h. inhibition, % at 20 µM. 330,000 compounds, 2.2% hits;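 active = inhibition of at least 40%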;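 note: mutant grown at 25 °C; 0% = DMSO wells with yeast and 100% = wells holding no yeast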
tim23-1 inh – growth inhibitors of tim23-1 mutant yeast, primary screen, luminescence, uHTS | S. cerevisiae tim23-1 growth, BacTiter-Glo luminescence, 24 h | inhibition, % at 20 µM | AID 463212, 2010 | 330,000 compounds, 1.3% hits;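 active = growth inhibition of the mutant yeast at or above 50%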;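 note: temperature-sensitive mutant grown at 25 °C; plate controls were DMSO-treated mutant yeast for no effect and medium wells lacking yeast for full effect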
NALP1 inh – NALP1 inflammasome inhibitors in reconstituted yeast, colorimetric, S. cerevisiae, triplicate retest; S. cerevisiae NALP1/ASC/caspase-1 growth, X-gal OD620, 72 h; AID 2071, 2009; 280,000 compounds, 0.61% hits; inhibition, % at 10 µM; in the data active = inhibition mostly above about 24%, no sharp cut-off; inactive = mostly below about 32%
SKKanGAS inh – S. pyogenes SKKanGAS growth inhibitors in kanamycin, primary screen, streptokinase expression inhibitor project, SKKanGAS strain, BacTiter-Glo luminescence. 6 h. inhibition, % at 7.5 µM. 300,000 compounds, 1.3% hits;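 active = mean replicate score, as percent of positive control median, at least 50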;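 note: strain carries kanamycin resistance gene driven by streptokinase promoter and grows in 40 µg/ml kanamycin; loss of luminescence reflects streptokinase promoter inhibition or plain growth inhibition; 0% = median of DMSO wells and 100% = positive control at its reference dose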
TIM10 inh – growth inhibitors of isogenic TIM10 control yeast, primary screen, counter-screen for tim10-1 yeast inhibitor project, luminescence, uHTS. 330,000 compounds, 1.4% hits. AID 463195, 2010. inhibition, % at 10 µM. S. cerevisiae TIM10 strain growth, BacTiter-Glo luminescence, 24 h;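 active = inhibition of 40% or more at the single tested concentration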;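 note: wild-type TIM10 isogenic control strain grown at permissive 25 °C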
tim10 confirm – growth inhibitors of wild-type TIM10 yeast, confirmation, counter-screen for tim10-1 synthetic lethality project, single concentration, luminescence, S. cerevisiae. shares compounds with TIM10 inh. S. cerevisiae tim10 strain growth, BacTiter-Glo luminescence, 24 h. inhibition, % at 10 µM. 4,600 compounds, 63% hits;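 active = inhibition of yeast growth at or above a set limit in either of two replicates at 10 µM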;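 note: this counterscreen used the strain with wild-type TIM10; 0% = yeast with DMSO and 100% = medium wells lacking yeast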
The depositor's hits bear a star.

`c1ccc(-c2csc3nnc(SCc4ccc5c(c4)OCCO5)n23)cc1` gave NLRP3 yeast inh 3.2, tim10-1 inh 39.1, tim23-1 inh 39.9, NALP1 inh 5.4, SKKanGAS inh 2.9, TIM10 inh 41.0* and tim10 confirm 29.8*.
For Cc1ccc(C(=O)O/N=C/c2c(N3CCOCC3)n(C)c3ccccc23)cc1 the results were NLRP3 yeast inh 46.6, tim10-1 inh 30.9, tim23-1 inh 39.8, NALP1 inh -3.6, SKKanGAS inh 12.2, TIM10 inh 42.2* and tim10 confirm 32.0*.
Screening O=C(Nc1cccc(C2OCCCO2)c1)c1cccs1 returned NLRP3 yeast inh 13.4, tim10-1 inh 37.9, tim23-1 inh 27.5, NALP1 inh 25.5, SKKanGAS inh 1.3, TIM10 inh 43.9* and tim10 confirm -5.3.
For S=C(c1cn(CCOc2ccccc2)c2ccccc12)N1CCCC1 the results were NLRP3 yeast inh 11.1, tim10-1 inh 29.3, tim23-1 inh 27.6, NALP1 inh 12.9, SKKanGAS inh 10.9, TIM10 inh 49.6* and tim10 confirm 31.6*.
`COc1ccc(-c2cc(=NC(CC(C)C)C(=O)O)c3cc(C)ccc3o2)cc1` (configuration not stated) gave NLRP3 yeast inh 20.3, tim10-1 inh 30.7, tim23-1 inh 28.6, NALP1 inh 32.6, SKKanGAS inh 3.4, TIM10 inh 61.2* and tim10 confirm 44.1*.
Cc1ccc(S(=O)(=O)n2nc(OC(=O)c3cccs3)cc2N)cc1 was read as NLRP3 yeast inh -1.0, tim10-1 inh 33.8, tim23-1 inh 37.2, NALP1 inh 0.4, SKKanGAS inh 1.9, TIM10 inh 47.3* and tim10 confirm 17.8.
`CC1CN(S(=O)(=O)c2cccs2)CC(C)O1` (configuration not stated) gave NLRP3 yeast inh -20.9, tim10-1 inh -8.9, tim23-1 inh -11.6, NALP1 inh 10.7 and TIM10 inh 0.4.
`O=C(/C=C/c1ccc(F)cc1)NC(=S)Nc1ccccc1O` gave NALP1 inh -2.7 and SKKanGAS inh -5.0.
`Cc1ccc(NC(=O)CSC(C)c2nc3ccccc3c(=O)[nH]2)cc1` (configuration not stated) gave NLRP3 yeast inh 5.3, tim10-1 inh 13.4, tim23-1 inh 4.5, NALP1 inh -5.2, SKKanGAS inh -6.4 and TIM10 inh 7.6.
NS(=O)(=O)c1cc(C(=O)OCC(=O)Nc2ccc3c(c2)OCO3)ccc1Cl was read as NLRP3 yeast inh 5.4, tim10-1 inh -1.4, tim23-1 inh -0.5 and TIM10 inh -4.8.
`Clc1ccc(NNc2ccnc3cc(Cl)ccc23)cc1` gave NLRP3 yeast inh 7.3, tim10-1 inh 11.8, tim23-1 inh -9.8, NALP1 inh -8.3, SKKanGAS inh -11.9 and TIM10 inh 9.0.
Screening Cc1cc(C(F)F)n2nc(C(=O)Nc3ccccc3F)nc2n1 returned NLRP3 yeast inh 23.4, tim10-1 inh -20.5, tim23-1 inh -3.6, NALP1 inh 5.5, SKKanGAS inh 7.5, TIM10 inh 63.7* and tim10 confirm -7.8.
COc1cccc(C(=O)N/N=C(/c2ccccc2)c2ccccn2)c1 was read as NLRP3 yeast inh 15.0, tim10-1 inh 34.7, tim23-1 inh 35.1, NALP1 inh -33.1, SKKanGAS inh 55.7*, TIM10 inh 40.1* and tim10 confirm 5.4.
For C#CCOc1nc(Nc2cccc([N+](=O)[O-])c2)nc(OCC#C)n1 the results were NLRP3 yeast inh 11.1, tim10-1 inh 36.3, tim23-1 inh 41.5, NALP1 inh -9.5, SKKanGAS inh 16.5, TIM10 inh 40.9* and tim10 confirm 42.1*.
Screening CSc1ccc(/C=N/NC(=O)CN2CCN(Cc3ccc(Cl)cc3)CC2)cc1 returned NLRP3 yeast inh 21.6, tim10-1 inh 31.1, tim23-1 inh 18.0, NALP1 inh 29.1, SKKanGAS inh 6.9, TIM10 inh 41.1* and tim10 confirm 6.8.
Screening CCCCNC(=S)N/N=C/c1sccc1C returned NLRP3 yeast inh 38.9, tim10-1 inh 30.8, tim23-1 inh 43.5, NALP1 inh 8.3, SKKanGAS inh -5.4, TIM10 inh 59.4* and tim10 confirm 46.6*.
For Cc1nnc(SCC(=O)Nc2cc(C(F)(F)F)ccc2N2CCOCC2)o1 the results were NLRP3 yeast inh -7.4, tim10-1 inh 14.8, tim23-1 inh -3.7, NALP1 inh 8.8, SKKanGAS inh 1.6 and TIM10 inh 11.7.
`Cc1ccccc1CS(=O)(=O)Cc1ccc(C(=O)NCCCN2CC(C)CC(C)C2)o1` (configuration not stated) gave NLRP3 yeast inh -2.1, tim10-1 inh -8.1, tim23-1 inh 0.0, NALP1 inh -0.2, SKKanGAS inh -1.2, TIM10 inh 95.3* and tim10 confirm -2.5.
`Cc1cc(Nc2cccc(Cl)c2)nc(-c2ccccc2O)n1` gave NLRP3 yeast inh 0.0, tim10-1 inh 18.0, tim23-1 inh 18.5, NALP1 inh 8.2, SKKanGAS inh 6.4, TIM10 inh 42.0* and tim10 confirm 40.8*.
CCN(CC(=O)NCc1ccc(Cl)cc1)C(=O)CCc1ccccc1O was read as NLRP3 yeast inh -2.6, tim10-1 inh 6.3, tim23-1 inh 7.0, NALP1 inh 15.7, SKKanGAS inh -5.2 and TIM10 inh -16.0.
CC(C)CNC1=C(C(=S)Nc2ccccc2)C(=O)CC(C)(C)C1 was read as NLRP3 yeast inh 14.9, tim10-1 inh 23.1, tim23-1 inh 39.8, NALP1 inh 32.9, SKKanGAS inh 30.1 and TIM10 inh 28.4.
`S=C(NCCc1ccccc1)N/N=C/c1ccc(Cl)cc1` gave NLRP3 yeast inh 16.7, tim10-1 inh 12.4, tim23-1 inh 42.0, SKKanGAS inh 65.0*, TIM10 inh 40.6* and tim10 confirm 33.4*.
COc1ccc(-c2csc(NC(=O)C3=NN(c4ccccc4)C(=O)CC3)n2)cc1 was read as NLRP3 yeast inh -21.3, tim10-1 inh 16.3, tim23-1 inh 21.8, NALP1 inh 15.5, SKKanGAS inh 7.8 and TIM10 inh 16.6.
